Measured values taken from paper PMC5540273 (PLoS ONE, 2017).

What was measured:
PIK4CB = test system: T1, PIK4CB
T1 construct: gene PI4KB

PRKR = test system: T2, PRKR
T2 construct: gene EIF2AK2
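Note: kd values determined as follow-up on hits from a single-replicate KINOMEscan panel screen.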

## COc1ccc(-c2cc3c(C)nc(N)nc3n([C@H]3CC[C@H](O)CC3)c2=O)cn1
PIK3CG
  Kd: 0.32 nM
PIK4CB
  Kd: 25 nM

## COc1ccc(-c2cc3c(C)nc(N)nc3n([C@H]3CC[C@H](OCCO)CC3)c2=O)cn1
PIK4CB
  Kd: 46 nM

## Cc1cccc(-c2nc(Nc3ccc4c(cnn4C)c3)c3ccccc3n2)n1 [GW876731]
PIKFYVE
  Kd: 380 nM
PRKD1
  Kd: 7.2 nM
PRKD2
  Kd: 12 nM
PRKD3
  Kd: 13 nM

## C[C@@H]1CC[C@H](C(=O)NC2CCCCC2)CN1c1cc(-c2ccc3c(N)n[nH]c3c2)nc(N)n1 [GSK2291363]
PIP5K1A
  Kd: 440 nM
PRKX
  Kd: 460 nM
RIOK1
  Kd: 210 nM
RIOK3
  Kd: 150 nM

## COc1cc2ncn(-c3cc(OCc4ccncc4Br)c(C(N)=O)s3)c2cc1OC [GW854278]
PIP5K1C
  Kd: 610 nM

## FC(F)(F)c1ccc(-c2ncn(CCCN3CCOCC3)c2-c2ccncc2)cc1 [SB-217780]
PRKCD
  Kd: > 10000 nM

## CCC(=O)c1c(-c2ccccc2)c2cc(Cl)ccc2c(=O)n1Cc1cc(S(C)(=O)=O)n(CC(N)=O)n1
PRKCH
  Kd: > 10000 nM

## COc1cccc(C2=C(Nc3cccc(C(=O)O)c3)C(=O)NC2=O)c1 [SB-390770]
PRKCI
  Kd: > 10000 nM

## Cc1cc(Nc2nc(-c3cccc(C)n3)nc3ccccc23)ccn1 [GW872411]
PRKD1
  Kd: 6.1 nM
PRKD2
  Kd: 9.4 nM

## O=C1NC(=O)C(c2ccccc2)=C1Nc1cccc(O)c1 [SB-390534]
PRKR
  Kd: > 10000 nM

## Cc1ccc(Oc2ccc(Nc3ncnc4cc[nH]c34)cc2C)cn1
RIOK1
  Kd: > 10000 nM
